The list is not random: actives were taken first. Their share in the collection is about 1.3%.
IL2 activator: qHTS of IL-2 Activators. IL-2 activation reporter assay, cell-based qHTS; stimulated with anti-CD3/CD4/CD28 beads; in transgenic mouse T cells. activation, % (series mostly up to about 46 µM). 0.065% of 360,000 active. AID 652025, 2013; in the data active = activation above about 50%; inconclusive = mostly about 30% to 49%
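Unstimulated transgenic mouse T cells, 750 per well, received compound and, after 60 minutes, anti-CD3/anti-CD4 bead plus anti-CD28 stimulation. EGFP and DsRed were quantified after 18 hours.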
PTAP TSG101 blk: qHTS Assay for Iinhibitors of HIV-1 Budding by Blocking the Interaction of PTAP/TSG101; Fluorescence polarization, FITC-PTAP peptide / Tsg101 binding; Potency, µM (titrated, usually from 115 µM), usual class: inhibitors; 340,000 tested, under 10 active; active = well fitted inhibition curve with a large enough effect in the main read-out, with a control signal flat, not every such curve was filed as active; inconclusive = small, poorly fitted or top-dose-only effect, or effect the other way, or a change in a side signal; inactive = no such curve, though single readings can be large or run the other way
Target sequence (Q99816 whole entry, looked up): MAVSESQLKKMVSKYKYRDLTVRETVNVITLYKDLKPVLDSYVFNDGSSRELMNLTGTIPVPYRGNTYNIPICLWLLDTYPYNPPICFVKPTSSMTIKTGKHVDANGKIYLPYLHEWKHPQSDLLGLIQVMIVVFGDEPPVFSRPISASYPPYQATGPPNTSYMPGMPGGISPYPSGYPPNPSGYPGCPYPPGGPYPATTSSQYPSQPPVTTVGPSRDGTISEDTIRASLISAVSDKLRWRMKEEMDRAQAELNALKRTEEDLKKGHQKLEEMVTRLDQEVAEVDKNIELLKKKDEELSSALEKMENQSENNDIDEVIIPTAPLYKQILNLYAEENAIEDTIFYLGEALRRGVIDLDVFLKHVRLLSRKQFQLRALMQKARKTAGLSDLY
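Fluorescence anisotropy tracks displacement of a FITC-tagged PTAP peptide (50 nM) from the Tsg101 binding domain (10 uM), following a 20 min room-temperature incubation at pH 7.5.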
PKM2 activator: qHTS Assay for Activators of Human Muscle isoform 2 Pyruvate Kinase | AID 1631, 2009 | Pyruvate kinase PKM (Homo sapiens), P14618 | Potency, µM (titrated, usually from 57.5 µM), actives largely listed as activators | 0.34% of 260,000 active | purified PKM2, Kinase-Glo ATP luminescence, activation; response scale: 0% is enzyme alone, no compound; also: nearly all actives have a fitted effect of over 55% in size
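Purified hPK-M2 (>95%) run at intermediate activity with 0.1 mM ADP and 0.5 mM PEP in 50 mM imidazole pH 7.2, KCl, MgCl2; 1 h room temperature. ATP formed read by Kinase-Glo luminescence; normalized to uninhibited and no-enzyme controls.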
BRCA1 expr act: qHTS Assay to Identify Small Molecule Activators of BRCA1 Expression | Potency, µM (series often up to 46.1 µM), most hits filed as activators | 1.1% of 380,000 active | MCF7-BRCA1-FFLuc reporter, luminescence, 48 h; response scale: scaled: vehicle 0%, 10 µM genistein 100%; also: nearly all actives have a fitted effect of over 80% in size
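Quantitative HTS in MCF7 cells stably reporting BRCA1 expression via firefly luciferase. Compound treatment lasts 48 h at 37 °C in phenol-red free MEM. Activation is expressed relative to genistein at 10 microM and DMSO.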
TRPML1 inh: qHTS for Inhibitors of the Human Mucolipin Transient Receptor Potential 1 (TRPML1). Mucolipin-1 (Homo sapiens), Q9GZU1. TRPML1-inducible cells, Ca2+ dye fluorescence, FDSS; stronger effect = lower value; inhibition of EC80 agonist-evoked calcium signal. activity change, negative = inhibition, % (no concentration beside the values). 0.02% of 390,000 active. AID 624415, 2012; in the data active = activity change below about -50%; inconclusive = between about -30% and that limit;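 also: stimulus is agonist 54-4 at its EC80 concentration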
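Calcium fluorescence in TRPML1-DL cells induced overnight with Tet: a 110 s read after compound pin addition, then a 110 s antagonist read after challenge with 54-4 at 4 uM final (EC80).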
TRPML1 ag: qHTS for Agonists of the Human Mucolipin Transient Receptor Potential 1 (TRPML1). Mucolipin-1 (Homo sapiens), Q9GZU1. TRPML1-expressing cells, Ca2+ dye fluorescence, FDSS. activation, % (concentration not given with the values). 0.12% of 410,000 active. AID 624414, 2012; in the data active = activation above about 50%; inconclusive = mostly about 30% to 49%
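Kinetic FDSS Ca2+ read in Tet-induced TRPML1-DL cells (ABD Ca8 dye plus quencher, 45-90 min RT loading): baseline, then compound, then 110 s agonist window; EC80 agonist 54-4 at 4uM final added afterwards for a 110 s antagonist window.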
Of the large screens only hits and unclear results are named; the others gave an inactive call; ! = repeats disagree. Unless noted, calls follow the shape of the dose curve; as a rule, active = well fitted activation curve with a large enough effect; inconclusive = small, poorly fitted or top-dose-only effect; inactive = no such curve, though single readings can be large or run the other way.

Cc1ccc(Nc2nc(=O)c3cccnc3s2)cc1	none
O=C(NCc1ccccn1)Nc1cccc(Cl)c1	BRCA1 expr act 13µM
O=c1/c(=C/c2ccc(O)cc2)sc2nc3cc(Br)cnc3n12	none (no result: IL2 activator, PTAP TSG101 blk, BRCA1 expr act, TRPML1 inh, TRPML1 ag)
CCN(/N=C/c1cccs1)c1cc(=O)n(C)c(=O)[nH]1	PKM2 activator 22µM
COc1ccc(C(=O)Nc2cc(C(C)C)c(O)c(S(=O)(=O)c3ccc(OC)cc3)c2C)cc1	BRCA1 expr act 5.62µM (no result: IL2 activator, PTAP TSG101 blk, PKM2 activator)
Cc1ccccc1OCC(O)Cn1nnc2ccccc21 (stereo not given)	BRCA1 expr act 12.6µM
O=C(NCc1ccc2c(c1)OCO2)Nc1ccc(Cl)cc1	BRCA1 expr act 11µM
COc1cccc(/C=C2\CCc3ccccc3C2=O)c1	BRCA1 expr act 13µM
O=C(NCc1ccccn1)Nc1cccc(NC(=O)NCc2ccccn2)c1	BRCA1 expr act inconclusive
CCOc1ccc(NC(=O)c2ccc3snnc3c2)cc1	BRCA1 expr act 7.9µM!
COc1ccc(C(=O)c2oc3ccc(OC)cc3c2N)cc1	BRCA1 expr act 5.01µM
CCC(=O)c1ccc(OCC(O)Cn2nnc3ccccc32)cc1 (stereo not given)	BRCA1 expr act 10µM
CCOC(=O)C1CCN(C(=O)c2cc3cc(C)ccc3[nH]2)CC1	BRCA1 expr act 2.82µM
COc1ccc(/C=C2/SC(=S)N(CCCC(=O)Nc3ccc(O)cc3)C2=O)cc1OC	IL2 activator 85
CN1C(=O)/C(=C/c2ccc(OC(=O)c3ccco3)cc2)SC1=S	IL2 activator 55.6 (no result: PKM2 activator)
CCc1ccc(NC(=O)NCc2ccc3c(c2)OCO3)cc1	none
NC(=O)C1CCN(S(=O)(=O)c2ccc3c(c2)OCCO3)CC1	none
COC(=O)c1cn(CC(=O)NCc2ccco2)c2ccccc12	none
CCCCn1c(=O)n(-c2cc(OC)ccc2OC)c(=O)c2c3c(sc21)CN(C(C)=O)CC3	none (no result: IL2 activator, PTAP TSG101 blk, PKM2 activator)
COc1ccc2c(c1)CC(C(=O)NCCN1CCN(c3cccc(Cl)c3)CC1)CO2 (stereo not given)	none (no result: IL2 activator, PTAP TSG101 blk, PKM2 activator, BRCA1 expr act)
COc1cccc(NC(=O)CSc2nnc(-c3cccc(OC)c3)o2)c1	none (no result: IL2 activator, PTAP TSG101 blk, PKM2 activator, BRCA1 expr act)
O=C(c1ccc2c(c1)OCCO2)C1CCN(S(=O)(=O)c2ccc(F)cc2)CC1	none
N#Cc1cc(C#N)c(N2CCN(c3cccc(Cl)n3)CC2)nc1N	BRCA1 expr act 8.91µM
O=C(Nc1ccc([N+](=O)[O-])cc1)c1ccccc1F	BRCA1 expr act 4.5µM
O=S(=O)(O)c1c(NS(=O)(=O)c2ccccc2)ccc2ccccc12	none (no result: IL2 activator, PTAP TSG101 blk, PKM2 activator)
O=C(CCN1C(=O)/C(=C\C=C\c2ccccc2)SC1=S)Nc1cccc(C(=O)O)c1	BRCA1 expr act 6.3µM
CN(C)/C=C1\SC(=S)N(c2ccc(Br)cc2)C1=O	PTAP TSG101 blk inconclusive, BRCA1 expr act 10µM
Cc1cnc2ccc(I)cc2c1/C=C/c1ccc(N(C)C)cc1	none (no result: IL2 activator, PTAP TSG101 blk, PKM2 activator, TRPML1 inh)
Cc1cc(Cl)ccc1NC(=O)C1CCCN(c2nnc(C)c3c(C)n(-c4ccccc4)nc23)C1 (stereo not given)	none (no result: IL2 activator, PTAP TSG101 blk, PKM2 activator, BRCA1 expr act)
Cc1c2ccccc2nc2c(F)c(N(C)C)c(F)c(F)c12	PTAP TSG101 blk inconclusive, BRCA1 expr act 13µM
O=C(Nc1ccc(F)cc1F)c1ccc2ncsc2c1	BRCA1 expr act 5.01µM (no result: PKM2 activator)
O=C(c1cnn(-c2ccccc2)c1)c1cc(F)ccc1O	BRCA1 expr act 10µM (no result: PKM2 activator)
Cc1nnc(SCC(=O)NC(=O)Nc2ccc3c(c2)OCCO3)n1N	BRCA1 expr act 10µM
Cc1ccc(C(=O)N2[C@@H]3CN(C)C(=O)[C@@]2(Cc2ccccc2)[C@H]2C(=O)N(Cc4ccccc4)C(=O)[C@@H]32)cc1	none (no result: PKM2 activator)
O=C(Nc1ccccc1F)c1ccc2ncsc2c1	BRCA1 expr act inconclusive (no result: PKM2 activator)
O=[N+]([O-])c1ccc2c(c1)C=C/C2=C\c1ccc(C=S)cc1	BRCA1 expr act 5.62µM (no result: IL2 activator, PTAP TSG101 blk, PKM2 activator, TRPML1 inh)
Cc1csc(NC(=O)Cc2c(F)cccc2Cl)n1	BRCA1 expr act 4.5µM
